PubChem BioAssay (NCATS)
Several values for one entry are separate records, joined by “and”; a condition that tells them apart may be missing. Equal values may be shown once. Records with an inconclusive call do not appear. Activity calls are given as the source filed them. Unless noted, the call rests on the fitted dose curve; in most records, active means well fitted curve in the direction sought with a large enough effect; inconclusive means small, poorly fitted or top-dose-only effect, or another doubt; inactive means no such curve, though single readings can be large; an effect the other way counts as inactive or inconclusive.

Experiments:
[1] = AP1 Signaling Pathway (AID 357; active means well fitted curve in either direction with a large enough effect, not every such curve was filed as active;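 further: ME-180 reporter cells stimulated with EGF at its EC50 level; on the % scale 0 is the no-effect control and ±100 the full control effect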); conditions: ME-180 AP-1-bla reporter, EGF-induced, beta-lactamase ratio, 5 h
Summary of the method: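 Titration-series screen for positive or negative modulators of EC50 EGF-induced signaling in ME-180 cells carrying an AP-1-driven beta-lactamase reporter. After 5 hours at 37 degrees Celsius, CCF4 460nm/530nm emission ratio gave %Activity; AC50 values derived.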

[2] = biological target: Cytochrome P450 1A2 (Homo sapiens) (UniProt P05177); assay: p450-cyp1a2 (AID 410; calls by dose curve; further: potency means the concentration at half of the fitted maximal effect); conditions: recombinant CYP1A2, luciferin-ME demethylation, luminescence; series mostly up to 57 µM
Summary of the method: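 20nM CYP1A2 with 100uM Luciferin-ME (at Km) in 100mM KPO4; compound preincubated 10 min, NADPH regeneration added, 60 min at room temperature. Luciferin quantified by luminescence after detection reagent; normalized to 57 uM furafylline.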

[3] = Stat Signaling Pathway (AID 446; active means well fitted curve in either direction with a large enough effect, not every such curve was filed as active;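 further: ME-180 cervical cancer cells given 40 pM IL-6 alongside compound; SIE-controlled beta-lactamase reporter measured as 460/530 nm FRET emission ratio; on the % scale 0 is the no-effect control and ±100 the full control effect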); conditions: ME-180 (cervical carcinoma) SIE beta-lactamase reporter, IL-6 stimulated, 5 h
Summary of the method: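 IL-6/STAT signaling read in ME-180 cells via an SIE beta-lactamase reporter. Stimulus was 40 pM IL-6 (its AC50) for 5 hrs, so both activation and inhibition register.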

[4] = biological target: Glucocorticoid receptor (Homo sapiens) (UniProt P04150); assay: GR-GFP Redistribution (AID 450;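 active means compounds whose dose series gives a full or clear partial fitted curve of increased nuclear translocation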; further: potency means the concentration at half of the fitted maximal effect); conditions: U2OS GR-GFP nuclear translocation, laser cytometry, 2 h
[5] = biological target: Glucocorticoid receptor (Homo sapiens) (UniProt P04150); assay: GR-EFC Redistribution (AID 451; calls by dose curve; further: potency means the concentration at half of the fitted maximal effect); conditions: CHO-K1 GR-EFC translocation, beta-gal luminescence, 2 h
Summary of the method: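 CHO-K1 cells stably expressing nuclear-localized β-gal enzyme acceptor and GR fused C-terminally to the enzyme donor fragment; ligand-driven nuclear translocation restores β-gal by complementation. Compounds titrated up to 46 uM final, 2 h at 37 °C; luminescence read.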

[6] = biological target: Mitogen-activated protein kinase 10 (Mus musculus) (UniProt Q61831); assay: JNK3 AlphaScreen Assay (AID 530; active means well fitted curve in either direction with a large enough effect, not every such curve was filed as active;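 further: kinase came from lysate of stimulated human HepG2 cells; signal reports phosphorylation of biotinylated GST-cJun 1-79 at Ser73 with 10 µM ATP; on the % scale 0 is the no-effect control and ±100 the full control effect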); conditions: JNK3 lysate, c-Jun phosphorylation; series mostly up to 57.1 µM
Summary of the method: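 Inhibitors reduce antibody binding to phosphorylated biotin-cJun, lowering AlphaScreen luminescence. Lysates from HepG2 cells pre-activated by IL-1beta plus TNF-alpha supplied JNK3; compounds were titrated.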

[7] = biological target: 3',5'-cyclic-AMP phosphodiesterase 4B (Homo sapiens) (UniProt Q07343); assay: qHTS Assay for Inhibitors of PDE-IV (AID 607; active means well fitted activation curve with a large enough effect in the main read-out, with a control signal flat, not every such curve was filed as active; further: % of control where 0% means no effect); conditions: HEK293 ACTOne CNG channel cells, membrane potential fluorescence; series mostly up to 22.9 µM
Summary of the method: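 Live HEK293 cells with a modified cyclic nucleotide-gated (CNG) channel report intracellular cAMP via membrane-potential dye fluorescence (ex 535/em 590 nm). Endogenous PDE-IV was targeted. Compounds were tested at up to 22.9 uM final; RO 20-1724 100 uM served as control.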

[8] = biological target: Guanine nucleotide-binding protein G(i) subunit alpha-1 (Homo sapiens) (UniProt P63096); assay: qHTS Assay for Inhibitors of RGS12 GoLoco Motif Activity (Green Fluorophore) (AID 879); conditions: Galphai1/FITC-RGS12 GoLoco peptide, fluorescence polarization; series mostly up to 57.1 µM;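 further: 0% = labeled peptide with Gαi1 and full inhibition = labeled peptide alone without protein; negative values mean loss of peptide binding seen as reduced polarization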
Summary of the method: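 Fluorescence polarization assay: 50 nM Gαi1 with 10 nM FITC-labeled RGS12 GoLoco peptide in 10 mM Tris pH 7.5, 150 mM NaCl, 0.1 mM GDP, 0.05% NP40, 10 min at room temperature with compound.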

[9] = biological target: Cytochrome P450 3A4 (Homo sapiens) (UniProt P08684); assay: qHTS Assay for Activators of Cytochrome P450 3A4 (AID 885); conditions: recombinant CYP3A4, Luciferin-PPXE luminescence, 60 min; series mostly up to 57.1 µM; further: nearly all actives have a fitted effect of over 65% in size
Summary of the method: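 Quantitative HTS format: compounds preincubated with 20nM human CYP3A4 and Luciferin-PPXE substrate at KM, reaction started by NADPH regeneration, stopped after 60 min, luciferase luminescence read 20 min later.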

[10] = biological target: Cytochrome P450 2D6 (Homo sapiens) (UniProt P10635); assay: qHTS Assay for Inhibitors and Substrates of Cytochrome P450 2D6 (AID 891); conditions: recombinant CYP2D6, luciferin-ME EGE luminescence; series mostly up to 57.1 µM; further: potency means the concentration at half of the fitted maximal effect; nearly all actives have a fitted effect of over 60% in size
Summary of the method: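 Human CYP2D6 (5 nM) with 30 uM Luciferin-ME EGE (at Km) in 100 mM KPO4, compound preincubated 10 min, then NADPH regeneration system for 60 min at room temperature. Luciferin read by luminescence; normalized to 1.43 uM quinidine.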

[11] = biological target: Cytochrome P450 2C19 (Homo sapiens) (UniProt P33261); assay: qHTS Assay for Inhibitors and Substrates of Cytochrome P450 2C19 (AID 899); conditions: recombinant CYP2C19, luciferin-H EGE luminescence; series mostly up to 57.1 µM; further: potency means the concentration at half of the fitted maximal effect; nearly all actives have a fitted effect of over 60% in size
Summary of the method: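 In 50mM KPO4, the reaction held 5nM enzyme and KM-level (10uM) Luciferin-H EGE; it ran 60 min at 37C after NADPH regeneration and a 10 min compound preincubation. Luminescence values were scaled to 57uM ketoconazole as complete inhibition.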

[12] = qHTS Assay for Identification of Small Molecule Antagonists for Thrombopoietin (TPO) Signaling Pathway (AID 918); conditions: TPO-dependent cell signaling reporter, antagonist mode; further: potency means the concentration at half of the fitted maximal effect; nearly all actives have a fitted effect of over 60% in size
Summary of the method: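 Murine Ba/F3 cells expressing human TPO receptor and a Glycoprotein IIb promoter-luciferase reporter, IL-3-starved overnight, treated with compound plus TPO at EC50 (26 pM final). After 24 h at 37 C, luminescence read to detect inhibitors.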

[13] = biological target: Muscarinic acetylcholine receptor M1 (Rattus norvegicus) (UniProt P08482); assay: qHTS Assay for Antagonists of Acetylcholine Muscarinic M1 Receptor: Kinetic Measurement of Intracellular Calcium Response (AID 943); conditions: M1-expressing cells, kinetic intracellular calcium fluorescence; series mostly up to 35.3 µM; further: potency means the concentration at half of the fitted maximal effect; nearly all actives have a fitted effect of over 75% in size
Summary of the method: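 CHO cells expressing rat M1 receptor, Fluo-4 loaded, preincubated 10 min with compound, then stimulated with EC80 carbachol (100 nM final). Kinetic calcium fluorescence over 4 min; response taken as peak over basal signal.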

[14] = biological target: Muscarinic acetylcholine receptor M1 (Rattus norvegicus) (UniProt P08482); assay: qHTS Assay for Antagonists of Acetylcholine Muscarinic M1 Receptor: Measurement of IP-One Response (AID 944); conditions: CHO-M1 cells, IP-One HTRF, antagonist mode; series mostly up to 46.1 µM; further: potency means the concentration at half of the fitted maximal effect; nearly all actives have a fitted effect of over 75% in size
Summary of the method: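 CHO cells stably expressing rat M1, pretreated 10 min with compound, then stimulated 30 min with carbachol at EC80 (200 nM) in LiCl-containing buffer pH 7.4; IP1 accumulation read by HTRF competition (665/620 nm).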

[15] = biological target: Pyruvate kinase (Leishmania mexicana) (UniProt Q27686); assay: qHTS Validation Assay for Inhibitors of Leishmania Mexicana Pyruvate Kinase (AID 945);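 further: 0% = DMSO only neutral control wells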; conditions: purified L. mexicana pyruvate kinase, enzyme activity, E451W mutant enzyme; series mostly up to 57.5 µM
Summary of the method: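 Eight-point qHTS titrations; enzyme 0.2 nM LmPYK (E451W mutant); substrates 0.5 mM PEP, 0.1 mM ADP; 7 mM MgCl2; 1 h room temperature; PKLight luminescence normalized to neutral control.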

[16] = biological target: Pyruvate kinase PKM (Homo sapiens) (UniProt P14618); assay: qHTS Assay for Activators of Human Muscle Pyruvate Kinase (AID 954; active means well fitted curve in the direction sought with a large enough effect, not every such curve was filed as active;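 further: 0% = uninhibited enzyme and -100% = no enzyme or full thiadiazolimine inhibition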); conditions: purified human muscle pyruvate kinase, luciferase-coupled luminescence, 1 h; series mostly up to 57.5 µM
Summary of the method: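 Enzyme was run at intermediate activity so both inhibitors and activators could be detected. ATP formed from ADP and PEP by 0.1 nM human PKM2 during a 1 h room-temperature incubation was quantified by coupled luciferase luminescence.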

[17] = biological target: Alpha-galactosidase A (Homo sapiens) (UniProt P06280); assay: Counterscreen for Glucocerebrosidase Inhibitors: qHTS Assay for Human alpha-Galactosidase at pH 4.5 (AID 992); conditions: purified enzyme, fluorogenic substrate; series mostly up to 76.9 µM; further: 0% is about no effect
Summary of the method: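 Read-out is 4-methylumbelliferone fluorescence (365 nm excitation, 440 nm emission) after a pH 10 NaOH/glycine stop. Reactions held 2 nM enzyme and 80 uM substrate at pH 4.5 for 20 min at room temperature.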

[18] = biological target: alpha-glucosidase (Oryza sativa, rice) (UniProt Q653V4); assay: Counterscreen for Glucocerebrosidase Inhibitors: qHTS Assay for Rice alpha-Glucosidase at pH 5.0 (AID 997); conditions: rice alpha-glucosidase enzyme activity; series mostly up to 76.9 µM;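 further: 0% = full activity with enzyme and -100% = basal without enzyme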
Summary of the method: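 Rice alpha-glucosidase (4 nM final) with 400 uM 4-methylumbelliferyl-alpha-D-glucopyranoside in citrate buffer pH 5.0, 20 min at room temperature, stopped at pH 10; fluorescence 365/440 nm, compounds 0.7 nM–77 uM, AC50 from Hill fits.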

[19] = qHTS Assay for Lipid Storage Modulators (AID 1519; calls by dose curve; on activity change, negative = inhibition: on the % scale 0 is the no-effect control and ±100 the full control effect); conditions: Drosophila S3 cells, BODIPY lipid droplet/cell ratio, laser cytometry, cells loaded with oleic acid
Summary of the method: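 Cells seeded at 5,000 per well were treated with compounds over a concentration series and loaded with oleic acid (400 uM, as added). Lipid droplet fluorescence (488 nm excitation, 500-530 nm channel) was read by laser-scanning cytometry and normalized to 20 uM Triacsin C.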

[20] = biological target: Ubiquitin carboxyl-terminal hydrolase 1 (Homo sapiens) (UniProt O94782); assay: Inhibitors of USP1/UAF1: Pilot qHTS (AID 504865); conditions: purified USP1/UAF1, Ub-rhodamine cleavage fluorescence; series mostly up to 114 µM;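 further: rhodamine fluorescence freed from ubiquitin-rhodamine substrate followed over time; top concentration of the series differs between compounds; on the % scale 0 is the no-effect control and ±100 the full control effect; nearly all actives have a fitted effect of over 35% in size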
Summary of the method: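 USP1/UAF1 complex (1nM) preincubated with compound 15 min at room temperature, then Ub-Rho substrate (150nM final) added. Fluorescence read kinetically at 480/540 nm, 6 reads every 60 seconds. Buffer: 50mM HEPES pH 7.8, 0.5mM EDTA, 0.1 mg/ml BSA, 1mM TCEP, 0.01% Tween-20.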

[21] = biological target: DNA dC->dU-editing enzyme APOBEC-3G (Homo sapiens) (UniProt Q9HC16); assay: qHTS for inhibitors of Vif-A3G interactions: Validation (AID 588379); conditions: Vif-A3G protein interaction assay; series mostly up to 46.1 µM; further: 0% is about no effect
Summary of the method: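 HeLa cells stably expressing Vif and A3G-eYFP, 700 cells/well, incubated overnight at 37 deg C, then exposed to compound overnight at 37 deg C. Inhibition of Vif-mediated degradation read as increased yellow fluorescence (Ex 488/Em 500-530) by laser-scanning cytometry.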

[22] = test system: Zika virus NS2B-NS3 protease; assay: Primary screen GU AMC qHTS for Zika virus inhibitors (AID 1347154); conditions: Zika NS2B-NS3 unlinked protease, AMC fluorogenic substrate; series mostly up to 54.1 µM;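 further: 0% = no-inhibitor control and -100% = no-enzyme control; nearly all actives have a fitted effect of over 70% in size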
Summary of the method: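 Unlinked Zika NS2B hydrophilic domain/NS3 protease domain noncovalent complex (25 nM final) in 10 mM Tris-HCl pH 8.0, 0.01% Tween 20, with AMC peptide substrate. Fluorescence (ex 340, em 450 nm) change over 15 min, room temperature; percent inhibition fitted to 4-parameter Hill equation.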

[23] = Counterscreen qHTS for small molecule stabilizers of the endoplasmic reticulum resident proteome: GLuc-NoTag assay (AID 1508627); conditions: Gaussia luciferase NoTag secretion counterscreen, luminescence, thapsigargin 100 nM for final 4 h; series mostly up to 76.4 µM;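 further: SH-SY5Y cells given compound then 100 nM thapsigargin to empty ER calcium; 0% = thapsigargin alone and -100% = DMSO vehicle control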
Summary of the method: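 SH-SY5Y cells stably expressing constitutively secreted GLuc (no SERCaMP tag) were pre-incubated 5 h, treated with compound for 19 h, then 100 nM thapsigargin for 4 h at 37C; medium GLuc read by coelenterazine luminescence.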

[24] = Confirmatory qHTS for small molecule stabilizers of the endoplasmic reticulum resident proteome: Secreted ER Calcium Modulated Protein (SERCaMP) assay (AID 1508628); conditions: SERCaMP secreted luciferase ER calcium/proteostasis reporter; series mostly up to 76.3 µM; further: potency means the concentration at half of the fitted maximal effect; nearly all actives have a fitted effect of over 40% in size
Summary of the method: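 SH-SY5Y cells stably expressing GLuc-SERCaMP, treated 16 h with compound (primary 1.53, 7.67, 38.3 uM; confirmation 11 concentrations, up to 76.6 uM), then 100 nM thapsigargin for 4 h. Secreted Gaussia luciferase in medium read by coelenterazine luminescence.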

Sequence of Glucocorticoid receptor (Homo sapiens) (P04150 whole entry, looked up, the tested form may be a part): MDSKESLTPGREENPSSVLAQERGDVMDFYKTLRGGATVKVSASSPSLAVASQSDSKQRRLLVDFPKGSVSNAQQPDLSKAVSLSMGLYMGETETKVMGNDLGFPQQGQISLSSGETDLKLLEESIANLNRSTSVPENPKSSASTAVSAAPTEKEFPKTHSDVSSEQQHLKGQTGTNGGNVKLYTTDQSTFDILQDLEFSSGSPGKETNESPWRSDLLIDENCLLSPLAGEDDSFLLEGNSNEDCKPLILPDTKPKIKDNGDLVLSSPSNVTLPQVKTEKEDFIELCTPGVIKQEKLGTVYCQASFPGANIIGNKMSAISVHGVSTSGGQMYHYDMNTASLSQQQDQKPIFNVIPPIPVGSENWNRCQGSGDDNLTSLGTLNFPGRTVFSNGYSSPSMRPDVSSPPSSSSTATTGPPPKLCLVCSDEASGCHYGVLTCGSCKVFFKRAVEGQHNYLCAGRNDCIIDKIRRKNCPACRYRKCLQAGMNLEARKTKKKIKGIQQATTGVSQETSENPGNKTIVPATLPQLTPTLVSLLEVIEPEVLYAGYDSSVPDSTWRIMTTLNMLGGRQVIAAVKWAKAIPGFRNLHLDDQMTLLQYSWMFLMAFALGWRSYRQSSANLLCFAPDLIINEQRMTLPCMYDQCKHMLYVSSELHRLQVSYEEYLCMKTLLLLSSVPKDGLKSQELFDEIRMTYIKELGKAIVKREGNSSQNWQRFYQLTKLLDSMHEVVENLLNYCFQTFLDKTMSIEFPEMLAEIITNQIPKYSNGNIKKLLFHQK
Sequence of Cytochrome P450 2D6 (Homo sapiens) (P10635 whole entry, looked up): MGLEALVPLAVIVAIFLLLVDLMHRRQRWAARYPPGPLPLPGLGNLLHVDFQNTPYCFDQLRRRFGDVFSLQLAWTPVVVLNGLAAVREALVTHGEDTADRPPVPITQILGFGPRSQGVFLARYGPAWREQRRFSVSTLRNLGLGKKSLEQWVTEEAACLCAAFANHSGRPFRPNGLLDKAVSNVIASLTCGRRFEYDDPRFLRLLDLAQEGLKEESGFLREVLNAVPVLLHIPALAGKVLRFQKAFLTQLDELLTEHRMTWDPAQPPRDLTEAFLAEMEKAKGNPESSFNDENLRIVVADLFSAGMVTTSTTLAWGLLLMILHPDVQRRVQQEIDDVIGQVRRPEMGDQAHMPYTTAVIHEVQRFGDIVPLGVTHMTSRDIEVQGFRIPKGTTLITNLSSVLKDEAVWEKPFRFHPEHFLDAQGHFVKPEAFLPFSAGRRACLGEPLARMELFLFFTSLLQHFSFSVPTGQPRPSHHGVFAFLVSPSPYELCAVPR
Sequence of Cytochrome P450 1A2 (Homo sapiens) (P05177 whole entry, looked up): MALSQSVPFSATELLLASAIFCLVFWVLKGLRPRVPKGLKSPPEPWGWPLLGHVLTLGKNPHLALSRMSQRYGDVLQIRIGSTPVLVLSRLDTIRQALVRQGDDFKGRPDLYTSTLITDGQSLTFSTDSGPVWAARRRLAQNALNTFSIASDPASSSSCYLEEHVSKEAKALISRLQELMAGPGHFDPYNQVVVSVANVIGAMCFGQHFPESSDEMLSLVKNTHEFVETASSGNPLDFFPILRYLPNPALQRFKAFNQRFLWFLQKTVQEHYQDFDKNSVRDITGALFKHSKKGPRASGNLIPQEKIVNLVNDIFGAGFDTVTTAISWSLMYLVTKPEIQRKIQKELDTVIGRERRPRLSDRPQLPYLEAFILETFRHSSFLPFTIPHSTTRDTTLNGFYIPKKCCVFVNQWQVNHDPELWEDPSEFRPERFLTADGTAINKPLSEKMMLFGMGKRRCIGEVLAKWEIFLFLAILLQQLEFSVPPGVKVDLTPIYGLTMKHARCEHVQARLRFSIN
Sequence of Muscarinic acetylcholine receptor M1 (Rattus norvegicus) (P08482 whole entry, looked up): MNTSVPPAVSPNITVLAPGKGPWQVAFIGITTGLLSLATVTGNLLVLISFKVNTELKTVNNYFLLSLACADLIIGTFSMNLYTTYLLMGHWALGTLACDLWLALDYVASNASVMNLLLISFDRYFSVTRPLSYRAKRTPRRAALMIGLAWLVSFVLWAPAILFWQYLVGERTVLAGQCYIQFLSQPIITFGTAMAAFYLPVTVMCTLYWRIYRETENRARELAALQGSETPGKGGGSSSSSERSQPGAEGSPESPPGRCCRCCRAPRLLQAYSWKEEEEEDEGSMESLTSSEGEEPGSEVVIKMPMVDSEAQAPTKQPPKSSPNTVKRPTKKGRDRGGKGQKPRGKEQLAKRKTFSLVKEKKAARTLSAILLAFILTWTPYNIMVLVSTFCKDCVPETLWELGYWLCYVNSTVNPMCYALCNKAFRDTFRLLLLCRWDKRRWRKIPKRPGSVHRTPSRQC
Sequence of Cytochrome P450 3A4 (Homo sapiens) (P08684 whole entry, looked up): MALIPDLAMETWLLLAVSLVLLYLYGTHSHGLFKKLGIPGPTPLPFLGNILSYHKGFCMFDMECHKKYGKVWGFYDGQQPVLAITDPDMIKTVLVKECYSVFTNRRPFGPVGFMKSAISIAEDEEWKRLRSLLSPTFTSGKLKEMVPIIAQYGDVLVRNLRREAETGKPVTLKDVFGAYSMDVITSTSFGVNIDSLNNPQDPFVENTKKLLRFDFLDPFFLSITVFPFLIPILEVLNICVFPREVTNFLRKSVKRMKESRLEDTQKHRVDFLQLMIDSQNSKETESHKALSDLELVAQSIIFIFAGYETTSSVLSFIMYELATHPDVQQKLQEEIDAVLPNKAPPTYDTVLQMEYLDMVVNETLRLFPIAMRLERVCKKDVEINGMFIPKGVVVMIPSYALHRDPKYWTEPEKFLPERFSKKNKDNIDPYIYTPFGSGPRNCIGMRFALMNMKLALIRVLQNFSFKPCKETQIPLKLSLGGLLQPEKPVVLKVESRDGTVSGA
Sequence of 3',5'-cyclic-AMP phosphodiesterase 4B (Homo sapiens) (Q07343 whole entry, looked up): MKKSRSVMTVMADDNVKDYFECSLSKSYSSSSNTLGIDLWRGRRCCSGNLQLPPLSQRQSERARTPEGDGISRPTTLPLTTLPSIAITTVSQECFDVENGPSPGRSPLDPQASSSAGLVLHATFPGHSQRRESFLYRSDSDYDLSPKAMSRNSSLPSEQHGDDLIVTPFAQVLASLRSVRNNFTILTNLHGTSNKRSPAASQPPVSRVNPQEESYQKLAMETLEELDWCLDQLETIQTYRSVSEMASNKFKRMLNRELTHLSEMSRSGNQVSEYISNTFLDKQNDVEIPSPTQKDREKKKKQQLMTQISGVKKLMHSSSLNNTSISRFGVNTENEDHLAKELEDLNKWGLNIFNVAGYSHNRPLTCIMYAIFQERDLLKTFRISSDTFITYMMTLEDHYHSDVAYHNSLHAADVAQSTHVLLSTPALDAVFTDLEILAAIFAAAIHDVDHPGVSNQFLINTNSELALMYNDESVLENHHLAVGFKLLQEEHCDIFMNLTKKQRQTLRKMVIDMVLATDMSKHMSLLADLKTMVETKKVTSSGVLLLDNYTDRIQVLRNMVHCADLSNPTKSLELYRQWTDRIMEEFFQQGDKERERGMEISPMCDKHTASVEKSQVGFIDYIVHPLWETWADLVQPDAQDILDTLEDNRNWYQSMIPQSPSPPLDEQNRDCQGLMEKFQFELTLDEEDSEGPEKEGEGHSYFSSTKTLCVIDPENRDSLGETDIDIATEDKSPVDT
Sequence of DNA dC->dU-editing enzyme APOBEC-3G (Homo sapiens) (Q9HC16 whole entry, looked up): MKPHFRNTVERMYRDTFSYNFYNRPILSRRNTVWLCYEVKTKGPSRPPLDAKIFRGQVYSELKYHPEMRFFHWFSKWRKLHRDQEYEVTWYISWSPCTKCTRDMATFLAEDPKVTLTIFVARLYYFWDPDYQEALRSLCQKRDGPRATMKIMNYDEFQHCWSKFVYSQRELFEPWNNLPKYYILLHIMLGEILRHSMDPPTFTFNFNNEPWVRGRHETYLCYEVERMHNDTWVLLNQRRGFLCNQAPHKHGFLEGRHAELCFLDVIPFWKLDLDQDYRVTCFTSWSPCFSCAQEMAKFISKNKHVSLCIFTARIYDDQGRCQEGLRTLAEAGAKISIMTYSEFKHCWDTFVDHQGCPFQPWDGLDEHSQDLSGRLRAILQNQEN
Sequence of Pyruvate kinase PKM (Homo sapiens) (P14618 whole entry, looked up): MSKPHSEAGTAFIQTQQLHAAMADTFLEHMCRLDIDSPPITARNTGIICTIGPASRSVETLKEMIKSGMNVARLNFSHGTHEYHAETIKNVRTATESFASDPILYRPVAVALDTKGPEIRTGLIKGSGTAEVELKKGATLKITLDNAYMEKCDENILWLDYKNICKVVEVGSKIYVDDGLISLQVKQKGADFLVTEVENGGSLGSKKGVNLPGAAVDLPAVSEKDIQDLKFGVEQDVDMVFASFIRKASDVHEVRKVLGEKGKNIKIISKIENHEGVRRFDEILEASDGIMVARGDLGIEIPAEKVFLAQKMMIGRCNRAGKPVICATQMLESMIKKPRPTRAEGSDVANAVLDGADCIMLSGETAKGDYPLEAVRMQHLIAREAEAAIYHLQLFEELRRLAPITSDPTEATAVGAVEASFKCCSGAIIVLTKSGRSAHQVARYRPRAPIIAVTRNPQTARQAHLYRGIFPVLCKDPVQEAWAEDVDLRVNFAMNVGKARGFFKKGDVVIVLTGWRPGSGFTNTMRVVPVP
Sequence of Pyruvate kinase (Leishmania mexicana) (Q27686 2-499 E452W): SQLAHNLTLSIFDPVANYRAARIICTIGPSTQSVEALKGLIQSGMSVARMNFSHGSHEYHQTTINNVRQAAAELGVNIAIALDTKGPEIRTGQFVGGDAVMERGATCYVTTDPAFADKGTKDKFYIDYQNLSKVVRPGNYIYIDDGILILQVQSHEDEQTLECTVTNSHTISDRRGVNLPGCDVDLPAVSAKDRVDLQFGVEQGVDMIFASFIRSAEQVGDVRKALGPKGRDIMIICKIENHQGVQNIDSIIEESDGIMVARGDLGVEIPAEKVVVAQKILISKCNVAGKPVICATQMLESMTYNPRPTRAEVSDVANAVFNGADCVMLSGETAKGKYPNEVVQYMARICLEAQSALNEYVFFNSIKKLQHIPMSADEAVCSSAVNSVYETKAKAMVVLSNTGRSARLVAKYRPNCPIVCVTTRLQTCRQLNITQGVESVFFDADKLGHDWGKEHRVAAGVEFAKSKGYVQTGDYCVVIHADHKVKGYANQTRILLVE

## CSc1ccc2c(c1)[C@H](N1CCN(C)CC1)Cc1ccccc1S2
[1]; at 17.2 µM (top of the series)
  activity change, negative = inhibition: 22.7% (inactive)
[1]; at 38 µM (top of the series)
  activity change, negative = inhibition: 16% (inactive)
[2]
  Potency: 31.6 µM (active)
[3]; at 17.2 µM (top of the series)
  activity, negative = inhibition: -9.5% (inactive)
[3]; at 38 µM (top of the series)
  activity, negative = inhibition: -17.1% (inactive)
[4]
  Potency: > 46 µM (inactive) and > 20.6 µM (inactive)
[5]
  Potency: > 46 µM (inactive) and > 20.6 µM (inactive)
[6]
  Potency: inactive
[7]
  Potency: inactive
[8]
  outcome: inactive
[9]
  Potency: inactive
[10]
  Potency: 3.98 µM (active) and 1.58 µM (active) and 316 nM (active)
[11]
  Potency: 7.94 µM (active)
[12]
  Potency: 10 µM (active)
[13]
  Potency: 2.24 µM (active)
[14]
  Potency: 5.62 µM (active)
[15]
  Potency: inactive
[16]
  outcome: inactive
[17]
  outcome: inactive
[18]
  outcome: inactive
[19]; at 25.7 µM (top of the series)
  activity change, negative = inhibition: -1.54% (inactive)
[19]; measured here: cell count channel max response
  max response: -9.42%
[19]; measured here: lipid channel max response
  max response: -12.6%
[20]
  Potency: inactive
[21]
  Potency: inactive
[22]
  Potency: inactive
[23]
  Potency: inactive
[24]
  Potency: 7.94 µM (active)
